Screening data deposited in PubChem by National Center for Advancing Translational Sciences (NCATS).
Most compounds without a hit are left out; they make up all but 11% or so of the library.
Luciferase inh = Firefly luciferase inhibition profiling of diverse chemical library using quantitative high-throughput screening | Luciferin 4-monooxygenase (Photinus pyralis), P08659 | hit rate 2.5% among 76,000 | purified P. pyralis luciferase, luminescence, biochemical | Potency, µM (highest dose often 115 µM), usual class: inhibitors; active = well fitted curve in the direction sought with a large enough effect; inconclusive = small, poorly fitted or top-dose-only effect, or another doubt; inactive = no such curve, though single readings can be large; an effect the other way counts as inactive or inconclusive; note: % is set by controls: 0 for no effect and ±100 for the full control effect; nearly all actives have a fitted effect of over 65% in size
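Biochemical qHTS: compound (6-point titration) added to 10uM D-luciferin plus 10uM ATP in Tris acetate pH 7.5 buffer with Mg, Tween-20 and BSA, then purified enzyme at 10nM; light output imaged.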
hNpr1 antagonist = Natriuretic polypeptide receptor (hNpr1) antagonism - Primary qHTS; HEK293 hNpr1 GloSensor cGMP, ANP-stimulated luminescence; Potency, µM (titrated, usually from 46.3 µM), without a hit: top-dose activity change, negative = inhibition, actives largely listed as inhibitors; hit rate 1.6% among 76,000; AID 1347048, 2019; note: % is set by controls: 0 for no effect and ±100 for the full control effect; nearly all actives have a fitted effect of over 60% in size
Target sequence (P16066 whole entry, looked up): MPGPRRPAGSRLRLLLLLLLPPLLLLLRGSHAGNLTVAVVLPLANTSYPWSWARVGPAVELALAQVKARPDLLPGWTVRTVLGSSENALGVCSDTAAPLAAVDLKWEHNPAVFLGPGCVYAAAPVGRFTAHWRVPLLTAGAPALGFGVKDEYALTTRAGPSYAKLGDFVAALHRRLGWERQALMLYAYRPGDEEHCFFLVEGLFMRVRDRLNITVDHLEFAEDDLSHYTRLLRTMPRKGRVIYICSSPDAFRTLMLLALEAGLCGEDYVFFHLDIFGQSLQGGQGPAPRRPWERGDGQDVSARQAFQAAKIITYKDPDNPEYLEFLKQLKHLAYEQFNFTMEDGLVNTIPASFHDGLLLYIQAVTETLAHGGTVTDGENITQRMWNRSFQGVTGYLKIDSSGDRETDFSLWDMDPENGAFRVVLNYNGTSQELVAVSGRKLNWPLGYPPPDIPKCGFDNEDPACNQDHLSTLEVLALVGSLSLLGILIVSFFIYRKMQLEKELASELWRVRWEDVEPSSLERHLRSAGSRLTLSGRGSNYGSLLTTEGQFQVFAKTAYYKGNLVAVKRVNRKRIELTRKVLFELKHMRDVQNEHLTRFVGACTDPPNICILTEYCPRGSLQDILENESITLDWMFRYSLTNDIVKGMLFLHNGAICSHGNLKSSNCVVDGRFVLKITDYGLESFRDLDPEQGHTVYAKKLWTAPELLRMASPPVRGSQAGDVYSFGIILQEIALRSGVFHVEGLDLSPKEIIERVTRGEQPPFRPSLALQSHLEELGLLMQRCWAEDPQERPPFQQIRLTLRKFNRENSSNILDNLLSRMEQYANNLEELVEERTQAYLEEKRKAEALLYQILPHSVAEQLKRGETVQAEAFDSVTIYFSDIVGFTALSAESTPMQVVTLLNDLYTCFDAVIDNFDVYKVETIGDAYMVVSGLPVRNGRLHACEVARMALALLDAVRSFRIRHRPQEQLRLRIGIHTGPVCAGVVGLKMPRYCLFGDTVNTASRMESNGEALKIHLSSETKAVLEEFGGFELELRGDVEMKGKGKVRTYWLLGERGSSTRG
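HEK293 cells stably expressing human Npr1 and cGMP GloSensor pGS-40F, loaded 2 h with 2% GloSensor reagent, given compound 30 min at room temperature. Luminescence read before and 20 min after 0.1 nM hNppA.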
NIH3T3 tox = Cytotoxic Profiling in NIH 3T3 Cell Line of Diverse Libraries Using Quantitative High-Throughput Screening. Potency, µM (titrated, usually from 96.7 µM), without a hit: at the highest dose activity change, negative = cytotoxicity, actives largely listed as inhibitors. hit rate 4.3% among 94,000. AID 1345082, 2018. NIH 3T3 viability, CellTiter-Glo ATP luminescence, 48-72 h; active = well fitted curve in the direction sought with a large enough effect; inconclusive = small, poorly fitted or top-dose-only effect, or another doubt; inactive = no such curve, though single readings can be large; an effect the other way counts as inactive or inconclusive; note: % is set by controls: 0 for no effect and ±100 for the full control effect; nearly all actives have a fitted effect of over 55% in size
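Cytotoxicity is measured as loss of cellular ATP: NIH 3T3 cells (400/well) are exposed to compound for 48 or 72 hr at 37 °C, then CellTiter-Glo luminescence is imaged after 10 min at room temperature.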
HEK cytotox = Cytotoxic Profiling in HEK 293 Cell Line of Diverse Libraries Using Quantitative High-Throughput Screening; Potency, µM (top dose mostly 115 µM), without a hit: at the highest dose activity change, negative = cytotoxicity, actives largely listed as inhibitors; hit rate 6.6% among 94,000; HEK 293 viability, ATP luminescence (CellTiter-Glo), 48-72 h; active = well fitted curve in the direction sought with a large enough effect; inconclusive = small, poorly fitted or top-dose-only effect, or another doubt; inactive = no such curve, though single readings can be large; an effect the other way counts as inactive or inconclusive; note: % is set by controls: 0 for no effect and ±100 for the full control effect; nearly all actives have a fitted effect of over 60% in size
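HEK 293 cells at 250 cells/well were exposed to compounds by pintool transfer for 48 or 72 hr at 37 degree Celsius, 5% CO2. Viability was read as ATP-coupled luminescence with CellTiter-Glo after 10 min at room temperature.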
Npr1 antag conf = Natriuretic polypeptide receptor (hNpr1) antagonism - Confirmation | HEK293 hNpr1 cGMP GloSensor luminescence, ANP-stimulated | shares compounds with hNpr1 antagonist | hit rate 76% among 1,400 | AID 1347044, 2019 | Potency, µM (top dose mostly 57.6 µM), for inactives: top-dose activity change, negative = inhibition, usual class: inhibitors; note: nearly all actives have a fitted effect of over 70% in size
NPR2 antag = Natriuretic polypeptide receptor (hNpr2) antagonism - Subtype selectivity assay | AID 1347046, 2019 | Potency, µM (titrated, usually from 57.6 µM), for the others: at the highest dose activity change, negative = inhibition, usual class: inhibitors | shares compounds with hNpr1 antagonist | hit rate 67% among 1,400 | HEK293 hNpr2 GloSensor cGMP luminescence, CNP-stimulated; note: nearly all actives have a fitted effect of over 70% in size
FLuc counter = Natriuretic polypeptide receptor (hNpr1) antagonism - Confirmation firefly luciferase (FLuc) inhibition counterscreen; shares compounds with hNpr1 antagonist; hit rate 0.7% among 1,400; purified FLuc enzyme, luminescence, Km substrate; Potency, µM (titrated, usually from 57.6 µM), for inactives: top-dose activity change, negative = inhibition, hits mostly inhibitors; AID 1347047, 2019; active = well fitted curve in the direction sought with a large enough effect; inconclusive = small, poorly fitted or top-dose-only effect, or another doubt; inactive = no such curve, though single readings can be large; an effect the other way counts as inactive or inconclusive; note: series mostly up to about 58 µM; 0% is about no effect
GloSensor ctrl = Natriuretic polypeptide receptor (hNpr1) antagonism - Counterscreen GloSensor control cell line; shares compounds with hNpr1 antagonist; HEK293 GloSensor cGMP, SNP-stimulated, luminescence; Potency, µM (doses to about 57.6 µM), for the others: at the top dose activity change, negative = inhibition, usual class: inhibitors; hit rate 69% among 1,400; note: % is set by controls: 0 for no effect and ±100 for the full control effect; nearly all actives have a fitted effect of over 70% in size
* marks the source's active call; other numbers are inactive results; i = inactive; ? = inconclusive; / = no result given; [ ] = another dose, or the depositor's remark. Unless noted, calls come from the whole dose curve. Potency is the fitted concentration of half-maximal effect.

SMILES	Luciferase inh	hNpr1 antagonist	NIH3T3 tox	HEK cytotox	Npr1 antag conf	NPR2 antag	FLuc counter	GloSensor ctrl
CCNC(=O)[C@@H]1C[C@H](NC(C)=O)CN1Cc1ccc(OC2CCCC2)cc1	i	1%	-12%	i	/	/	/	/
COc1ccc([C@@H]2CN(c3nnnn3-c3ccccc3)C[C@H]2NC(C)=O)cc1	i	?	-20%	-22%	?	?	1%	2%
COc1cc(CN(C)C2CCOc3ccccc32)ccc1F (centres undefined)	i	-1%[70.6 µM]	?	?	/	/	/	/
COc1ccc(-c2cc(N3CCCN(C(=O)c4cccc(Br)c4)CC3)n[nH]2)cc1	i	?	?	?	?	14µM*	-9%	-21%
COCCc1noc(-c2ccccc2OC2CN(C(=O)c3ccc(C)nc3)C2)n1	i	5%	3%	5%	/	/	/	/
Cc1ncc2n1C(=O)N(C1CCN(C(=O)c3ccccc3F)CC1)C2	i	1%[70.6 µM]	-15%[138 µM]	-12%[172 µM]	/	/	/	/
Cc1nc(N2CCC(NC(=O)c3nccc4ccccc34)CC2)cc(C(F)(F)F)n1	i	11µM*	?	?	19µM*	17µM*	0%	14µM*
O=C(NCC(F)F)c1cc(Br)cn2ccnc12	i	28%[70.6 µM]	-24%[138 µM]	1%[172 µM]	/	/	/	/
O=C(c1cc(F)ccc1F)N1CCC(Cc2nc(-c3ccc(F)cc3)no2)CC1	i	3.2µM*	?	?	3.1µM*	4.8µM*	4%	3.1µM*
Cc1ccc2c(C)c(C(=O)N3CC[C@H](O)[C@@H](O)C3)oc2c1	i	3%	-12%	-19%	/	/	/	/
COc1cccc(CCC(=O)N2CCC(Cc3nc(-c4ccc(F)cc4)no3)CC2)c1	i	11µM*	?	?	14µM*	17µM*	3%	11µM*
CCN(CC)C(=O)c1cccc2c1CCN2C(=O)Nc1cccc(C)c1	i	-15%	?	?	/	/	/	/
CC(C)N1C(=O)[C@@H]2[C@@H](CCN2C(=O)CSCC(=O)O)N(Cc2cccc(F)c2)C1=O	i	-2%[70.6 µM]	-27%[174 µM]	-24%[172 µM]	/	/	/	/
c1ccc(Oc2ccccc2-c2cc3c(cn2)CN(Cc2ccncc2)CCN3)cc1	i	-27%[70.6 µM]	?	?	/	/	/	/
COc1ccc(NC(=O)c2ccc3oc(-c4ccccn4)nc3c2)cc1	/	/	-26%	?	/	/	/	/
O=C(CCCc1ccccc1)N1CCC2(CC1)CC(Cc1nc(-c3cccnc3)no1)CCO2 (centres undefined)	i	16µM*	?	35µM*	22µM*	19µM*	2%	19µM*
Cc1nn2c(c1-c1ccccc1[S+](C)(=O)[O-])N(CCCc1ccccc1)CCC2	i	18µM*	?	?	5.6µM*	25µM*	3%[86.2 µM]	4.4µM*
C[C@]1(CO)[C@H]2Cc3sc(NC(=O)c4ccc(F)cc4)nc3[C@@H](CC(=O)NCc3ccccc3)[C@]2(C)CC[C@H]1O	i	-11%	?	?	/	/	/	/
COc1ccc(-c2cc(N3CCCN(C(=O)c4ccc(F)c(Cl)c4)CC3)n[nH]2)cc1	i	?	?	?	17µM*	14µM*	-1%	6%
COc1ccc(-c2noc(CC3CCN(C(=O)c4ccc(C)nc4)CC3)n2)cc1	i	7.1µM*	?	?	5.4µM*	6.9µM*	-1%	5.4µM*
COc1ccc(Cl)cc1-n1nc(C2CC2)nc1C(C)Cn1cncn1 (centres undefined)	i	1%	-21%	-7%	/	/	/	/
O=C(N[C@H]1CO[C@H]2[C@@H]1OC[C@@H]2Nc1nccc(-c2ccc(-c3ccccc3)cc2)n1)C1CCCCC1	i	?	?	?	27µM*	?	1%	22µM*
Cc1nn2c(c1-c1ccccc1Oc1ccccc1)N([S+](=O)([O-])c1cccnc1)CCC2	i	-17%	?	?	/	/	/	/
Cc1nc(N2CCC(C(=O)Nc3ccc(F)c(Cl)c3)CC2)cc(C(F)(F)F)n1	i	11µM*	?	25µM*	22µM*	22µM*	1%	22µM*
Cn1ccc(NC(=O)[C@@H]2C[C@@H](c3ccc(F)cc3)N(Cc3ccccc3)C2)n1	i	35µM*	?	50µM*	40µM*	35µM*	3%[86.2 µM]	35µM*
SMILES	Luciferase inh	hNpr1 antagonist	NIH3T3 tox	HEK cytotox	Npr1 antag conf	NPR2 antag	FLuc counter	GloSensor ctrl
O=C1CCN(Cc2ccc(C(F)(F)F)cc2)CCCC(c2nc(-c3cccnc3)no2)CCN1 (centres undefined)	i	8.9µM*	?	45µM*	17µM*	17µM*	2%	15µM*
Cc1noc(C)c1-c1cc2c(c(-c3ccccc3)c1)C(=O)N(C)C2	i	28µM*	?	40µM*	28µM*	18µM*	1%[86.2 µM]	18µM*
CCOC(=O)c1ccc(CNC(=O)N2CCC3(CC2)CN(c2ccccc2)C3=O)cc1	i	?	?	?	?	?	-6%	?
O=C(C1CCC1)N1CCC(c2noc(-c3ccncc3)n2)C1 (centres undefined)	i	-1%	-1%	14%	/	/	/	/
CC(C)c1ccc(CC(=O)N2CCCc3ncc(C(=O)Nc4cccnc4)cc32)cc1	i	1.4µM*	2.8µM*	8.9µM*	3.5µM*	6.3µM*	-10%[86.2 µM]	5µM*
O=C1CN(C(=O)C2CCCC2)CC(O)CN1CCCc1ccccc1 (centres undefined)	/	/	-26%	?	/	/	/	/
